# Assay outcomes from PubChem.
# F508del corr: correctors of CFTR F508del function in bronchial epithelial cells | CFBE cells, YFP halide quenching; stimulated with forskolin plus potentiator P3; % fluorescence drop versus neutral controls | activity (quench increase), % at 7.58 µM | 0.36% of 350,000 active | AID 720511;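 active means mean added fluorescence quench of at least 8% versus neutral control, with both replicates also reaching 8%; inconclusive means only one of the mean or replicate conditions met; inactive means mean below 8% and not both replicates reaching 8%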;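 further: cells transiently co-express mutant CFTR-F508del with the halide-sensitive YFP; corrector assay measuring rescue of mutant channel to the surface after 24 h compound exposure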
# HIV Env fusion: inhibitors of HIV Env-mediated cell fusion | HeLa-JRFL Env/CEM21 cell fusion, luciferase | inhibition, % at 12.3 µM | 1.1% of 360,000 active;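 active means mean replicate inhibition score of at least 50 and every replicate individually at or above 50; inconclusive means only one of the two criteria met; inactive means mean below 50 and not all replicates reaching 50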;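 further: 0% = plate neutral controls and 100% = maraviroc near 300 nM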
# Wnt bcat act: activates Wnt/beta-catenin signaling in a reporter cell assay | activator, plate reader | activation, % at 9.35 µM | 1.2% of 300,000 active | AID 743398; in the data active means activation above about 30%, passing the limit was not always enough; inconclusive means no clear call, values can overlap the other calls;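 further: 0% = neutral control wells and 100% = positive control wells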
# INS-1E GSIS act: GLuc luminescence reporter in INS-1E cells, primary screen for activators of glucose-dependent secretion of insulin | activation, % at 16.6 µM | 0.61% of 370,000 active | INS-1E GLuc reporter insulin secretion, 2-3 h;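 active means lowest replicate activation of at least 40%, so every replicate reaches that level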;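 further: 0% = median of neutral control wells and 100% = median of IBMX positive control wells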
# MITF TRPM1 HTS: MITF TRPM1 promoter activation in melanoma cells; activation, % at 12.5 µM; AID 588334; 0.75% of 300,000 active; SK-MEL-5 TRPM1-promoter luciferase, 24 h; % of positive control, neutral wells = 0;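 active means mean activation of at least 80% with every replicate also reaching 80%; inconclusive means mean reaches 80% but some replicate falls short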;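 further: 0% = neutral control wells and 100% = parthenolide positive control wells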
# Active calls of the source: *; ? = inconclusive; · = no result shown; ! = a repeat was not active; [ ] = another dose, or the depositor's remark. The list is not random: actives were taken first. Their share in the collection is about 2.7%.
SMILES,F508del corr,HIV Env fusion,Wnt bcat act,INS-1E GSIS act,MITF TRPM1 HTS
C(=NNc1ccc2ccccc2n1)c1ccccn1,8.2*,17,7,·,·
CCN=c1scc(-c2ccco2)n1/N=C/c1ccc(OC)c(O)c1,3,·,40*,-8,72
COc1ccc(CN(C)C[C@@H]2OCCCC[C@@H](C)Oc3ccc(NC(=O)Nc4ccc(C(F)(F)F)cc4)cc3C(=O)N([C@@H](C)CO)C[C@H]2C)cc1,-3,58*[16.7 µM],·,0,·
C[C@@H]1CNC(=O)c2c(C(=O)N3CCN(c4ccccc4)CC3)ncn21,-5,89*,-1,-17,·
O=c1[nH]c(/C=C/c2ccc(Br)cc2)nc2ccccc12,0,-88,45*,1,71
C=CCn1cnc2c(nnn2-c2ccc(OC)c(OC)c2)c1=O,1,12,-3,26,4
CCCN1C[C@@H](C)[C@@H](OC)CN(C)C(=O)c2ccc(NC(=O)c3cccc(F)c3)cc2OC[C@H]1C,2,?,-2,47*!,·
Cc1ccc(-n2c(C(C)C)nc3oc4ccccc4c(=O)c3c2=O)cc1,0,-231,65*,1,44
COc1cc(CNCc2ccccc2)cc(Cl)c1OC,-1,10,0,-3,11
C[C@@H]1CN([C@@H](C)CO)C(=O)c2cc(NC(=O)Cc3ccccc3)ccc2O[C@H]1CN(C)S(=O)(=O)c1ccc(F)cc1,3,·,·,-21,·
Cc1ccccc1S(=O)(=O)/N=C(/Nc1nc2ccccc2s1)c1ccccc1,0,·,53*,-11,98*
Oc1ccc2ccccc2c1C=Nc1ccc(Cl)cn1,1,13,46*,2,-3
O=C(O)c1cccc(NC(=O)c2ccc(COc3ccc(Cl)cc3)cc2)c1,-5,-9,-1,-22,31
O=C(NCC[C@@H]1CC[C@H](NC(=O)C2CC2)[C@H](CO)O1)Nc1ccc(C(F)(F)F)cc1,-2,-7[16.7 µM],·,3,·
C[C@H]1CN([C@@H](C)CO)C(=O)c2cc(NC(=O)C3CC3)ccc2O[C@H]1CN(C)C(=O)Nc1ccc(C(F)(F)F)cc1,0,·,·,-15,·
C[C@@H]1CCCCO[C@@H](CN(C)Cc2ccc(C(F)(F)F)cc2)[C@@H](C)CN([C@H](C)CO)C(=O)c2cc(NC(=O)Nc3ccc(C(F)(F)F)cc3)ccc2O1,-2,-16[16.7 µM],·,11,·
COc1ccc(N/C=C/C(=O)c2ccc(OC)c(OC)c2)cc1,2,11,21,16,15
COc1ccc(C(=O)Nc2ccc3c(c2)OCCO3)c(OC)c1,-1,-132,55*,12,·
CCC(=O)NC(=S)Nc1ccc2oc(-c3ccc(OC)cc3)nc2c1,0,-15,11,4,60
COc1ccccc1NC(=O)COC(=O)c1c(C)nn(-c2ccccc2)c1C,-1,-30,-2,-15,100*
CC1CCC(C(C)C)C(OC(=O)Cn2c(-c3ccccc3)[n+](C)c3ccccc32)C1 (stereo unspecified),-6,69*,-2,8,-86
COc1cc(SC)ccc1C(=O)Nc1ccc(C)cc1,-2,-233,50*,8,14
CCOc1ccc(C(=O)N[C@H](C(=O)Nc2cccc(S(=O)(=O)N3CCCCC3)c2)C(C)C)cc1,15*,-38,-4,-13,-17
CC(C)[C@H]1C(=O)N[C@@H](c2ccccc2)CC=CC[C@H](C)Oc2ccccc2C(=O)N1C (mixture of isomers),·,·,·,-8,·
O=C(Nc1cccc(F)c1)N[C@H]1CC[C@H](CCn2cc(Cc3ccccc3)nn2)O[C@@H]1CO,-2,-21[16.7 µM],·,-11,·
SMILES,F508del corr,HIV Env fusion,Wnt bcat act,INS-1E GSIS act,MITF TRPM1 HTS
COc1ccc2[nH]c(=O)c(CN(Cc3cccs3)S(=O)(=O)c3cccc4nsnc34)cc2c1,·,70*,·,·,-10
CC(=O)Nc1ccc(NC(=O)COc2ccc(-c3ccc(C#N)cc3)cc2)cc1,0,4,0,13,21
COC(=O)c1c(NC(=O)c2ccco2)sc(C(=O)Nc2ccc(F)cc2)c1C,0,·,25,8,109*
COC(=O)C[C@@H]1C[C@H]2c3cc(NC(=O)Nc4ccc(C(F)(F)F)cc4)ccc3O[C@H]2[C@H](CO)O1,-5,8[16.7 µM],·,-22,·
O=C(C[C@@H]1CC[C@@H]2[C@H](COC[C@@H](O)CN2Cc2ccccc2F)O1)N1CCc2ccccc2C1,2,·,·,-5,·
CCOC(=O)Cc1nn(Cc2ccc(Cl)cc2)c(=O)c2ccccc12,0,11,-2,20,18
CCCNC(=O)C[C@@H]1CC[C@@H]2[C@H](COc3ccc(NS(=O)(=O)CC)cc3C(=O)N2C)O1,1,-5[16.7 µM],·,-3,·
COc1ccc(S(=O)(=O)N(C)C[C@H]2Oc3c(NS(C)(=O)=O)cccc3C(=O)N([C@H](C)CO)C[C@H]2C)cc1,1,10[16.7 µM],·,22,·
O=C(NCCCN1CCOCC1)[C@H]1N[C@H]2c3ccc(C4=CCCC4)c(=O)n3C[C@H]2[C@@H]1CO,2,·,·,10,·
